Assay outcomes (PubChem)
Shown are actives, neighbours in structure and some others; about 2.9% of the full set was active somewhere.
ERa SRC1 inh – ERα–SRC-1 coactivator interaction inhibitors, primary screen, biochemical, TR-FRET, ERα LBD, estradiol-bound; inhibition, % at 25.6 µM; TR-FRET ER-alpha LBD / SRC-1 peptide; hit rate 1.7% among 86,000; AID 629, 2007; in the data active = inhibition above about 50%;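 note: 0% = receptor plus peptide control and 100% = peptide only without receptor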
ERb coact inh – inhibitors of ERβ-SRC1 coactivator interaction, primary screen, biochemical, TR-FRET, ERβ LBD, SRC-1 peptide; TR-FRET ER-beta LBD / SRC1-Cy5 peptide binding; receptor agonist-loaded with 1 µM estradiol; inhibition, % at 25.6 µM; hit rate 1.3% among 86,000; Estrogen receptor beta (Homo sapiens), Q92731;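 active = compounds whose percent inhibition of the receptor-coactivator binding signal exceeds about 50% in the single-dose screen, limit read from the data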;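 note: 0% = receptor plus peptide wells without compound and 100% = peptide-only wells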
Target sequence (Q92731 whole entry, looked up, the tested form may be a part): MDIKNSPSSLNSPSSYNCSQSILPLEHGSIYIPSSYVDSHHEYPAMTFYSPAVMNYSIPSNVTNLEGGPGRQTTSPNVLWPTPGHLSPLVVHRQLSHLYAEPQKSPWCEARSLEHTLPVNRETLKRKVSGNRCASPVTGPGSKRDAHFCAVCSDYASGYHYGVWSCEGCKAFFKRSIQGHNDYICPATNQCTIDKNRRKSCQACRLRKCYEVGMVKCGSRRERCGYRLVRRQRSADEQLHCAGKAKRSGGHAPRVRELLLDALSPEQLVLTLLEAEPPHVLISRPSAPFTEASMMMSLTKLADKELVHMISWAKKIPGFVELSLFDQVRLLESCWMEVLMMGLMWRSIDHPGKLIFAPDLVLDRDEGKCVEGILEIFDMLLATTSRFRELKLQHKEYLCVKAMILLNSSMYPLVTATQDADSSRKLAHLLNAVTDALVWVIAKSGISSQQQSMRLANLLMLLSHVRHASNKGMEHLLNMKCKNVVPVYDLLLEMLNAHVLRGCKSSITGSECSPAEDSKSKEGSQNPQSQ
Smad3 FoxH1 inh – Smad3/FoxH1 peptide binding inhibitors, primary screen, biochemical, TR-FRET | TR-FRET Smad3/Dy647-FoxH1 peptide binding, europium anti-His | inhibition, % at 25 µM | hit rate 0.29% among 88,000;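 active = compounds that reduce the energy-transfer binding signal between the protein and its labelled peptide by more than half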;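 note: 0% = Smad3 plus labelled peptide maximal FRET and 100% = peptide-only background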
ERa SRC1 pot – enhancers of ERα–SRC-1 coactivator binding, primary screen, biochemical, TR-FRET, ERα LBD, low estradiol; Estrogen receptor (Homo sapiens), P03372; TR-FRET ERalpha-LBD/SRC-Cy5 coactivator binding, 2 h; 100 = basal binding, no effect; coactivator binding (% of control), % at 25.6 µM; hit rate 1.3% among 86,000; AID 639, 2007; in the data active = activity above about 200%;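 note: binding measured in presence of low estradiol as agonist stimulus; 0% = peptide alone without receptor and 100% = receptor with peptide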
MRP1 act – H69AR viability gain despite doxorubicin, primary screen, MRP-1 activator project, H69AR cells, CellTiter-Glo; viability rescue; viability increase, % at 10 µM; hit rate 0.61% among 140,000; AID 799, 2007;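 active = viability gain under doxorubicin at or above a set limit, the compound median plus 3 SD, cut at about 4.7% in these data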;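 note: MRP-1 overexpressing cells given doxorubicin 25 µM after compound pretreatment; 18-22 h compound pretreatment then 72 h with doxorubicin before readout; 0% = doxorubicin-only wells and 100% = vehicle-treated cells without doxorubicin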
MRP resist rev – reversal of MRP1-mediated doxorubicin resistance, primary screen, H69AR cells, doxorubicin co-treatment; H69AR cells + 2 uM doxorubicin, CellTiter-Glo, 72 h; differential viability (reversal), % at 10 µM; hit rate 0.04% among 85,000;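 active = viability drop by adding the cancer drug above about 55%, with treated viability meeting a 40% cutoff, limit read from the data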;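 note: viability without doxorubicin minus viability with 2 µM doxorubicin for each compound; larger differential means the compound sensitizes cells more to doxorubicin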
* = called active by the depositor; . = no result given; [ ] = dose if it differs, or a comment.

SMILES	ERa SRC1 inh	ERb coact inh	Smad3 FoxH1 inh	ERa SRC1 pot	MRP1 act	MRP resist rev
O=C(CSc1nc2sc3c(c2c(=O)n1Cc1ccco1)CCC3)N1CCc2ccccc21	36.3	36.4	-43.0	344.0*	.	1.0
CCCn1c(=NC(C)=O)c(C#N)cc2c(=O)n3cccc(C)c3nc21	53.7*[fluorescence artefact?]	47.0	20.2	58.8	.	4.7
Cc1ccc(NC(=O)CCCN2C(=O)/C(=C/C=C/c3ccccc3)SC2=S)cc1	.	.	.	.	-3.9	.
Cn1c(=O)oc2cc(S(=O)(=O)N3CCCC(C(=O)Nc4ccccn4)C3)ccc21 (centres undefined)	4.3	-1.6	2.5	108.6	-1.6	5.4
O=C(OCC(=O)N1CCN(C(=O)c2ccco2)CC1)c1cc(-c2ccco2)nc2ccccc12	92.1*[fluorescence artefact?]	89.2*	12.8	29.2	-4.2	-3.3
CCOC(=O)c1[nH]c(C)c(/C(O)=C2\C(=O)C(=O)N(CCN(C)C)C2c2cccc(OC)c2OC)c1C (centres undefined)	-2.2	-9.3	11.7	598.9*[fluorescence artefact?]	-0.4	-13.6
N#Cc1ccc(N2C(=O)[C@@H]3C(C(=O)c4ccc5ccccc5n4)=NN[C@@H]3C2=O)cc1	.	.	.	.	9.3*	.
CS(=O)(=O)Nc1ccc(Nc2c3ccccc3nc3ccccc23)cc1	.	.	57.7*	.	.	.
CC(C)(C)NC(=O)Cn1nnc(-c2ccccc2NC(=O)c2ccco2)n1	12.4	-2.7	-0.7	124.4	-2.9	4.7
CON1C(=O)C(=O)N(OC)C(C)(C)C1C (centres undefined)	.	.	.	.	-2.9	.
Cc1ccc(-c2csc(NC(=O)c3ccno3)n2)cc1	73.1*	75.0*	3.0	28.6	0.5	3.9
CCOC(=O)C1=C(O)/C(=C/c2ccc(CNC(=O)C(=O)Nc3ccc(C)cc3)o2)N=C1C	55.0*[fluorescence artefact?]	46.9	8.5	110.3	-2.3	0.2
O=C(CSc1nnc(SCC(=O)c2ccco2)s1)c1ccco1	59.6*	53.4*	-0.8	66.8	-6.2	5.5
Cc1ccc(NC(=O)CSc2nnc(C)n2-c2ccccc2)cc1	25.9	18.3	-10.1	97.2	6.8*	1.1
O=C(N/C=N/OCc1ccc(Cl)cc1Cl)NOCc1c(Cl)cccc1Cl	26.3	30.3	-0.6	213.0*	-0.5	-14.1
O=C(CSc1nc2ccccc2s1)c1sc2sc3ccccc3[n+]2c1O	.	.	96.3*	.	.	.
OC(COc1ccc(C2C=CCC2)cc1)CN1CCCCC1 (centres undefined)	37.3	62.7*[fluorescence artefact?]	66.9*	262.7*[fluorescence artefact?]	-2.5	8.8
C1CCC(c2nn3c(-c4n[nH]c5c4CCC5)nnc3s2)CC1	75.0*	61.4*	11.6	19.8	-0.9	-3.3
CCN1CCCC(NC(=O)c2cc([N+](=O)[O-])ccc2OC)C1 (centres undefined)	.	.	.	.	1.6	.
CN(Cc1cc(C(C)(C)C)cc(Br)c1O)Cc1cc(C(C)(C)C)cc(Br)c1O	.	.	95.7*	.	.	.
C[C@@]12CC[C@H]3c4ccc(OCC(=O)O)cc4CC[C@@H]3[C@H]1CCC2=O	.	.	-12.3	.	.	.
CCC(=O)Nc1ncnc2ncn(C(=O)CC)c12	.	.	1.2	.	.	.
CCOC(=O)c1c(-c2cccc([N+](=O)[O-])c2)csc1NC(=O)C1CCCCC1	.	.	.	.	9.4*	.
O=C(CSc1nnnn1-c1ccc2c(c1)OCCO2)N1CCc2ccccc21	4.3	6.1	-2.6	87.1	-0.5	1.3
CCN(c1ccccc1)c1ncnc2c1cnn2-c1ccccc1	-0.9	-6.4	5.2	125.8	2.8	-0.9
SMILES	ERa SRC1 inh	ERb coact inh	Smad3 FoxH1 inh	ERa SRC1 pot	MRP1 act	MRP resist rev
O=C1CC(c2nc3ccccc3[nH]2)CN1c1ccccc1F (centres undefined)	1.2	-2.8	9.1	100.8	0.3	24.2
O=C(CC(=O)N/N=C/c1ccccc1O)NCc1cccnc1	.	.	.	.	5.5*	.
O=C(O)c1ccc(N[C@H](c2ccccc2)c2ccc3cccnc3c2O)cc1	.	.	9.5	.	.	.
O=C(CCC(=O)Nc1nnc(C2CCCCC2)s1)NCC1CCCO1 (centres undefined)	62.5*	61.3*	80.7*	202.7*[fluorescence artefact?]	2.3	7.5
CCn1c(COc2ccc(C)cc2)nnc1SCc1nc2ccccc2[nH]1	1.4	-15.4	-15.6	86.1	7.6*	-8.1
COc1ccc(CNCC(O)COCc2cccs2)cc1 (centres undefined)	-1.4	0.6	4.1	85.7	-2.6	0.1
COC(=O)c1ccc(CSc2nc3ccc(C)cc3[nH]2)o1	.	.	.	.	-3.8	.
O=C(O)C1CCCCC1C(=O)NCc1ccncc1 (centres undefined)	.	.	.	.	-1.2	.
Cc1nn(CC(=O)Nc2ccc3c(c2)oc2ccccc23)c(=O)c2ccccc12	80.7*[fluorescence artefact?]	50.9*[fluorescence artefact?]	-53.4	106.2	-6.0	0.6
O=C(Cc1cccs1)Nc1ccc(-c2nnn(CC(=O)N3CCOCC3)n2)cc1	95.7*[fluorescence artefact?]	93.1*	-4.4	15.8	-0.5	1.1
N#C/C(=C\Nc1ccccn1)C(=O)c1ccco1	.	.	0.3	.	.	.
Cc1occc1C(=O)NCCCc1ccccc1	4.1	57.9*	2.3	103.4	-0.9	9.3
COc1ccc(CNC(=O)COC(=O)c2cc(-c3cccs3)nc3ccccc23)cc1OC	36.6	5.8	-1.8	72.4	-1.5	12.6
O=C1C2C3C=CC(C3=C3CCCCC3)C2C(=O)N1Cc1ccccc1 (centres undefined)	-1.0	-3.5	8.0	90.7	-0.9	30.1
O=[N+]([O-])c1ccc(-c2nnc(CSc3nc(-c4ccccc4)nc4ccc(F)cc34)o2)cc1	-27.1	-21.5	2.5	151.2	.	3.8
CCCc1cc(-n2ccnc2)n2c(nc3ccccc32)c1C#N	66.3*	41.1	5.3	105.0	-5.8	-17.9
O=C(NCCc1ccccc1)C1CCN(S(=O)(=O)N2CCCC2)CC1	-0.4	3.5	3.7	113.0	-1.2	8.6
COc1ccc(-c2cc(-c3cccs3)c(C#N)c(SCC(=O)NCc3ccco3)n2)cc1	53.7*	39.1	-8.5	177.1	-3.8	-29.9
O=C(O)CN(CCN(CC(=O)O)CC(=O)O)CC(=O)O.[Mn+2]	.	.	8.9	.	.	.
CC(C)(Oc1ccc(Cl)cc1)C(=O)N/N=C/c1cn[nH]c1-c1ccccc1	.	.	.	.	-1.1	.
COC(=O)c1ccc(CC(=O)c2c(C)cc(O)cc2O)o1	35.4	52.1*	-1.3	75.2	0.5	10.8
CCOc1cccc(C(=O)Nc2nc(-c3ccc(S(=O)(=O)N4CCOCC4)cc3)cs2)c1	-2.1	-6.8	1.2	165.8	-0.2	-10.1
CC(=O)Nc1nc2ccc(-c3nc4ccccc4o3)cc2s1	.	.	.	.	-3.3	.
